# Results published in PubChem BioAssay (NCATS).
# Records with an inconclusive call do not appear. A call without a number means that no potency is given here. A number with no mark means an inactive call. Active and inactive are the calls of the source. The call rests on the fitted dose curve; in most records, active means well fitted curve in the direction sought with a large enough effect; inconclusive means small, poorly fitted or top-dose-only effect, or another doubt; inactive means no such curve, though single readings can be large; an effect the other way counts as inactive or inconclusive.
# How the values were obtained:
# [1] = system: JEG-3; assay: Primary qHTS to identify gynecologic anti-cancer compounds using libraries of approved drugs and bioactive compounds (AID 1345084); conditions: Gynecologic cancer cell panel viability, ATPlite luminescence, 48 h; series mostly up to 57.5 µM; further: nearly all actives have a fitted effect of over 55% in size
# Procedure, shortened: (§1)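 Five-concentration response, 48 h; readout is ATP-driven luciferase luminescence.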
# [2] = system: PA-1; assay: as above; conditions: Gynecologic cancer cell panel viability, ATPlite luminescence, 48 h; series mostly up to 57.5 µM
# Procedure, shortened: as §1
# [3] = system: SKOV3; assay: as above; conditions: Gynecologic cancer cell panel viability, ATPlite luminescence, 48 h; series mostly up to 57.5 µM
# Procedure, shortened: as §1
# [4] = system: Tov-21-G; assay: as above; conditions: Gynecologic cancer cell panel viability, ATPlite luminescence, 48 h; series mostly up to 57.5 µM
# Procedure, shortened: as §1
# [5] = system: Tov112D; assay: as above; conditions: Gynecologic cancer cell panel viability, ATPlite luminescence, 48 h; series mostly up to 57.5 µM
# Procedure, shortened: as §1
# [6] = qHTS assay to identify inhibitors of the type 1 interferon - major histocompatibility complex class I in skeletal muscle: Counter screen cell viability and HiBit confirmation (AID 1347412); conditions: iHSKM muscle cells + IFN-b, HiBiT or CellTiter-Glo, 24 h; further: nearly all actives have a fitted effect of over 60% in size
# Procedure, shortened: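 HLA-B*08:01–HiBiT knock-in immortalized human myoblasts (C25cl48) stimulated with 4.0 ng/ml human IFN-beta and dosed with compound in a 12-point 1:3 titration (top final 46 uM). After 24 hrs at 37 C, HiBiT lytic luminescence or CellTiter Glo ATP read out.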
# [7] = system: OV90; assay: Primary qHTS to identify gynecologic anti-cancer compounds using libraries of approved drugs and bioactive compounds (AID 1345084); conditions: Gynecologic cancer cell panel viability, ATPlite luminescence, 48 h; series mostly up to 57.5 µM; further: nearly all actives have a fitted effect of over 55% in size
# Procedure, shortened: as §1
# Potency means the concentration at half of the fitted maximal effect.
smiles,measurement,setting,value
C/C=C/C=C/C(O)=C1\C(=O)[C@]2(C)C3C(C(=O)CC/C=C/C)=C(O)C4(C)C1[C@]1(C)O[C@@]4(O)[C@@]3(C)O[C@@]12O,Potency,[1],inactive
same,Potency,[2],inactive
same,Potency,[3],inactive
same,Potency,[4],inactive
same,Potency,[5],inactive
O=C(O)c1ccccc1NCCc1ccccc1,Potency,[1],inactive
same,Potency,[2],inactive
same,Potency,[3],inactive
same,Potency,[4],inactive
same,Potency,[5],inactive
COc1cc(OC)c(/C=C/S(=O)(=O)Cc2ccc(OC)c(NCC(=O)O)c2)c(OC)c1,Potency,[1],0.447 µM (active)
same,Potency,[2],0.224 µM (active)
same,Potency,[5],0.316 µM (active)
Cc1cnc(NC(=O)Nc2cc(Br)c(C)cc2OCC2CNCCO2)cn1 (stereo not drawn),Potency,[1],inactive
same,Potency,[2],inactive
same,Potency,[3],10 µM (active)
same,Potency,[5],inactive
CCN(CC)Cc1ccc(C(=O)N(CCc2ccccc2OC)[C@@H]2CCNC2)cc1,Potency,[1],inactive
same,Potency,[2],inactive
same,Potency,[3],inactive
same,Potency,[4],inactive
same,Potency,[5],inactive
CN[C@H](CC(C)C)C(=O)N[C@H]1C(=O)N[C@@H](CC(N)=O)C(=O)N[C@H]2C(=O)N[C@H]3C(=O)N[C@H](C(=O)N[C@H](C(=O)O)c4cc(O)cc(O)c4-c4cc3ccc4O)[C@H](O[C@H]3C[C@](C)(N)[C@@H](O)[C@H](C)O3)c3ccc(c(Cl)c3)Oc3cc2cc(c3O[C@@H]2O[C@H](CO)[C@@H](O)[C@H](O)[C@H]2O[C@H]2C[C@](C)(NCc3ccc(-c4ccc(Cl)cc4)cc3)[C@@H](O)[C@H](C)O2)Oc2ccc(cc2Cl)[C@H]1O,Potency,[1],inactive
same,Potency,[2],inactive
same,Potency,[3],inactive
same,Potency,[4],inactive
same,Potency,[5],inactive
O=C(C(c1ccccc1)c1ccccc1)N1CCN(CC(O)COc2cccc3ncccc23)CC1 (stereo not drawn),Potency,[1],inactive
same,Potency,[2],inactive
same,Potency,[3],inactive
same,Potency,[4],inactive
same,Potency,[5],inactive
CNCc1ccc(-c2cc(-c3nc(-c4ccc(S(=O)(=O)C(C)C)cc4)cnc3N)on2)cc1,Potency,[1],inactive
same,Potency,[2],11.2 µM (active)
same,Potency,[3],3.16 µM (active)
same,Potency,[4],1.58 µM (active)
CC(C)c1c2cc(-c3ccnc(NC4CCC(NC5CCOCC5)CC4)n3)ccc2nn1C (stereo not drawn),Potency,[1],inactive
same,Potency,[2],0.355 µM (active)
same,Potency,[5],0.398 µM (active)
same,Potency,[6]; HiBiT,0.249 µM (active)
same,"activity change, negative = inhibition","[6]; Viability, at 45.9 µM (top of the series)",-6.54%
COc1ccc(F)cc1-c1cc(NC(=O)[C@@H]2CCCNC2)ncc1Cl,Potency,[1],inactive
same,Potency,[2],0.355 µM (active)
same,Potency,[5],0.708 µM (active)
CN(C)c1nc(NC2CCC(NC(=O)c3ccc(F)c(F)c3)CC2)nc2ccccc12 (stereo not drawn),Potency,[7],11.2 µM (active)
same,Potency,[2],14.1 µM (active)
CC(C)=CCCC1(C)C=Cc2c(c(C)cc3c2[nH]c2ccccc23)O1 (stereo not drawn),Potency,[1],inactive
same,Potency,[3],8.91 µM (active)
same,Potency,[4],inactive
same,Potency,[5],inactive
NC(=O)[C@H]1CCS[C@@H]2C[C@]3(CCCN3C(=O)Cc3ccc(NC(=O)COc4ccc(Cl)cc4Cl)cc3)C(=O)N12,Potency,[7],inactive
same,Potency,[2],15.8 µM (active)
CCOc1cc(N2CCC(O)CC2)ccc1Nc1ncc2c(n1)N(C1CCCC1)CCC(=O)N2C,Potency,[1],inactive
same,Potency,[3],8.91 µM (active)
same,Potency,[5],inactive
C=CC(=O)Nc1cccc(Nc2nc(Nc3ccc(N4CCN(C(C)=O)CC4)cc3OC)ncc2C(F)(F)F)c1,Potency,[7],15.8 µM (active)
CCCN1CCC(c2cccc(S(C)(=O)=O)c2)CC1,Potency,[7],inactive
C[C@@H]1O[C@@H](O[C@H]2[C@H](O[C@H]3[C@H](O[C@H]4CC[C@@]5(C)C(CC[C@]6(C)C5CC=C5[C@@H]7CC(C)(C)CC[C@]7(C(=O)O[C@@H]7O[C@H](CO)[C@@H](O[C@@H]8O[C@@H](C)[C@H](O)[C@@H](O)[C@H]8O)[C@H](O)[C@H]7O)CC[C@]56C)C4(C)C)OC[C@H](O)[C@@H]3O)O[C@H](CO)[C@@H](O)[C@@H]2O)[C@H](O)[C@H](O)[C@H]1O (stereo partly drawn),"activity change, negative = cytotoxicity",[7],-0.139% [at 6.55 µM]
